RBX1-CUL1 inh – inhibitors of human ROC1-CUL1 ubiquitin ligase activity | P62877+Q13616 | in vitro K48 di-Ub FRET, acceptor:donor ratio, 45 min | inhibition, % at 10 µM | actives 0.6% (n = 140,000); in the data active = inhibition above about 25%
The depositor's hits bear a star. Only a selection was taken, and hits are over-represented in it overall.

SMILES | RBX1-CUL1 inh
Cc1ccc(NC(=O)c2c(NC(=O)C(C)(C)C)sc3c2CCCC3)c(C)c1 | -5
COC(=O)c1cccc(-c2ccc(/C=C3/C(=O)NN(c4ccc(C)cc4)C3=O)o2)c1 | 15
Cc1ccc(NC(=O)CN2C(=O)c3ccc4c5c(ccc(c35)C2=O)CC4)cc1 | 38*
CSC1=NC(=O)C(C(c2ccc(Cl)cc2)C2C(=O)N=C(SC)NC2=O)C(=O)N1 (stereo not given) | -4
C(=N\N(c1ccccc1)c1ccccc1)/c1ccco1 | 1
COc1ccc(OC)c(NC(=O)c2c(NCc3ccc(OC)c(OC)c3)sc3c2CCC3)c1 | 3
O=C(O)c1ccc(N2N=C(c3ccccc3)/C(=C/c3ccco3)C2=O)cc1 | 33*
c1ccc(CNc2ncnc3c2sc2ncsc23)cc1 | 2
O=C(NN1C(=O)/C(=C/c2ccc(Cl)cc2Cl)SC1=S)c1ccccc1Cl | 1
O=C(NC(=O)C(F)(F)F)Nc1cc(C(F)(F)F)cc(C(F)(F)F)c1 | -10
CCc1noc(C)c1C(=O)Nc1ccc(Cl)c(Cl)c1 | 12
Cc1oc2c(O)c(O)ccc2c(=O)c1Oc1ccc(F)cc1 | 56*
CCN=C1CC=CC=C(C(=O)/C=C/c2ccc(Cl)cc2)C1=O | 79*
Nc1cc(S(=O)(=O)O)c(N)c2ccc(S(=O)(=O)O)cc12 | 101*
O=C(O)c1ccc(N2C(=O)c3cccc4c([N+](=O)[O-])ccc(c34)C2=O)cc1O | -9
CCc1ccc(C)c(OC(=O)c2ccc(C)cc2)c1 | -7
Cc1ccc(-c2[nH]nc3c2C(c2ccc(Cl)cc2)C(C#N)C(=N)O3)cc1 (stereo not given) | -9
Cc1ccccc1NC(=O)c1ccc(C2CCCN2)s1 (stereo not given) | 6
C=CCOc1ccc(/C=C2\SC(=Nc3ccccc3)NC2=O)cc1OCC | -3
Cc1ccc2oc(-c3cc(NC(=O)c4ccc(-c5cccc(Cl)c5)o4)ccc3O)nc2c1 | 12
Cc1ccc(C(=O)c2coc3ccc(Br)cc3c2=O)cc1 | 1
N#CC1=c2s/c(=C/c3cccc(C(F)(F)F)c3)c(=O)n2C(=N)C(C#N)C1c1cccc(C(F)(F)F)c1 (stereo not given) | -2
O=C(CSc1nnc(Cc2ccccc2)o1)Nc1ccc(Cl)c(Cl)c1 | 92*
O=C(O)c1cc(N2C(=O)/C(=C\c3ccc(-c4ccc(Br)cc4)o3)C=C2c2ccccc2)ccc1O | 97*
CCOc1cc(/C=C2/SC(=O)N(C(C)C)C2=O)c(Br)cc1OCC(=O)Nc1ccccc1 | 2
SMILES | RBX1-CUL1 inh
CCOC(=O)c1c(-c2ccc(OC)c(OC)c2)csc1NC(=O)CCN1CCC(C)CC1 | 0
Cc1ccccc1N1C(=O)/C(=C/c2cc(Cl)cc(Cl)c2O)C(=O)NC1=S | 7
COCc1noc(-c2ccc(NCc3ccc4c(c3)OCO4)nc2)n1 | -2
CCOC(=O)COc1c(I)cc(/C=C2/SC(=Nc3ccc(OC)cc3)NC2=O)cc1OC | 7
CCOC(=O)C1(Cc2ccc(Cl)cc2)CCN(C(=O)CN(CC)CC)CC1 | 9
CCCN1C(=O)/C(=C/c2cc(-c3ccccc3)n(-c3ccc(C(=O)OCC)cc3)c2-c2ccccc2)C(=O)N(c2ccccc2)C1=S | 18
Cc1nn(Cc2ccccc2Cl)c(C)c1NC(=O)c1ccc([N+](=O)[O-])cc1 | 2
Cc1cc(OCC(=O)Nc2nc(-c3ccccc3)cs2)ccc1Cl | -11
O=C(O)CN1C(=O)/C(=C/c2ccccc2C(F)(F)F)SC1=S | -1
O=C1NC(=S)N(c2ccc(Br)cc2)C(=O)/C1=C/c1ccc(Sc2nc3ccccc3[nH]2)o1 | 108*
N#Cc1ccccc1-c1ccc(/C=C2/SC(=O)NC2=O)o1 | -3
O=c1c2ccccc2nc2c3ccccc3c(SCc3ccccc3)nn12 | -4
O=C1NC(=O)C(=Cc2cn(Cc3c(F)cccc3Cl)c3ccccc23)C(=O)N1 | 9
CC(C)C1=NN2C(=N)/C(=C/c3ccc(-c4cc(Cl)cc(Cl)c4)o3)C(=O)N=C2S1 | -1
O=C1CCc2c3ccc(c2N1)CCc1ccc(cc1)CC3 | 6
Cc1ccc(-c2ccc(/C=C3/SC(N4CCOCC4)=NC3=O)o2)c(Br)c1 | 2
Cc1c(-c2ccccc2)nc2ccccc2c1C(=O)NC1=NCCS1 | -3
COC(=O)c1cccc(Nc2cc(C)nc3ccccc23)c1 | 7
CN(C)/C=C1\C=C2C(=O)c3ccccc3N2C1=O | 37*
COc1ccc(OC)c(NC(=O)c2c(NCc3ccc(C)o3)sc3c2CCCCC3)c1 | 30*
CCc1cc2c(=O)c(-c3nc(C)cs3)coc2cc1OC(=O)CCCCCNC(=O)OC(C)(C)C | -9
CCOc1ccc(/C=C2\SC(=Nc3ccc(F)cc3)NC2=O)cc1OC | 5
Cc1c(CS(=O)(=O)c2ccccc2)c(=O)n(-c2ccccc2)n1C | -6
CCOc1cc(Br)c(Br)c(/C=C2\SC(=S)N(CC(=O)O)C2=O)c1O | 28*
O=C1NN(c2ccc(Cl)c(Cl)c2)C(=O)/C1=C/c1cccc(OC(=O)c2cccs2)c1 | 15
